Results on 40 compounds are retold here after PubChem BioAssay (Tox21).

SMILES strings stand for the structures. Values joined by “and” are separate entries in the source; they are usually repeats but may differ in a detail not shown here. Identical values can stand only once. Inconclusive results are not listed. Entries that show only a call come without a potency. Some compounds were tested as several samples or in several runs, with calls that do not always agree. Active and inactive are the calls of the source. Calls come from the whole dose curve; as a rule, active = well fitted inhibition curve with a large enough effect in the repeat runs; inconclusive = weak or mixed curves, or effect the other way; inactive = no such curve, though single readings can be large or run the other way.
Potency is the fitted concentration of half-maximal effect.

This assay concerns the target Nuclear receptor ROR-gamma (Homo sapiens) (UniProt P51449). Nature of the assay: qHTS assay to identify small molecule antagonists of the retinoid-related orphan receptor gamma (ROR-gamma) signaling pathway (AID 1159521; note: nearly all actives have a fitted effect of over 50% in size; for activity change, negative = inhibition: top concentration of the series differs between compounds). The following applies: Tet-on RORgamma CHO cells, RORE-luciferase, 16 h; series mostly up to 92.4 µM; activity change, negative = inhibition: at the top concentration. An excerpt: U.S. Tox21 Program National Center for Advancing Translational Sciences [NCATS] NIH Chemical Genomics Center [NCGC] U.S. Environmental Protection Agency [EPA] National Institutes of Environmental Health Sciences [NIEHS] National Toxicology Program [NTP] U.S. Food and Drug Administration [FDA] Tox21 Assay Overview: Nuclear steroid hormone receptors are involved in many biological processes including inflammatory responses, cell proliferation, and apoptosis. Environmental factors or compounds disrupting these nuclear receptor pathways and gene expression may promote susceptibility to immunotoxicants and autoimmune diseases. One important group of these expression factors are the retinoid-related orphan receptors. To assess compounds that may interfere with the retinoid-related orphan receptor gamma (ROR-gamma) transcription factor, a cell-based luciferase assay was used. The CHO cell-based assay utilizes a TET-inducible ROR expression factor and ROR response element-LUC reporter gene. Reporter gene activity was induced using Doxycycline Hyclate and measured after 16 hr incubation. Tet-on ROR gamma CHO cells were used to screen against the Tox21 10K compound library for ROR gamma antagonists by quantification of decreased reporter gene activity in terms of decreased luminescence.
Tox21 Assay Protocol Summary: Tet-on ROR gamma CHO cells were dispensed at 1,000 cells in 4 uL of culture medium per well into white wall/solid bottom 1536-well plates using a Multidrop Combi (Thermo Scientific, Waltham, MA) dispenser. Following incubation at 37 C and 5% CO2 for 4 hr, 23 nL of compounds dissolved in DMSO, positive controls or DMSO only were transferred by a Pintool station (Kalypsys, San Diego, CA) and after 2 hr incubation at 37 C, one ul of 1 uM (final concentration) of Doxycycline Hyclate was added to all the wells by using a Flying Reagent Dispenser (FRD) (Aurora Discovery, San Diego, CA). After 16 hr incubation at 37 C and 5% CO2, 5 uL of ONE-Glo reagent (Promega Corporation, Madison, WI) was added to each assay plate using FRD. After 30 min incubation at room temperature, luminescence was quantified on a ViewLux plate reader (Perkin Elmer, Waltham, MA).
Background: Quantitative high-throughput screening tests each substance at several concentrations.
With `Clc1ccc(Cl)c(Cl)c1Cl`, the Potency result is “inactive”.
Turning to `NCc1cccc(CN)c1`, the Potency result was “inactive”.
On the same count and under the same terms, in the case of `CCc1ccc(O)cc1` it was “inactive”.
Still for that read-out and setting: in the case of `CC(C)(C)C(=O)C1C(=O)c2ccccc2C1=O` it was 17.1 µM (active) and 30.6 µM (active); in that of `c1ccc2ccccc2c1`, “inactive”.
On the same count and under the same terms, in the case of `CC(C)NCC(O)COc1cccc2ccccc12` (stereo not given) it was “inactive”; in that of `O=S(=O)(Oc1ccc(Cl)cc1Cl)c1ccccc1`, “inactive”.
Take `CCOC(=O)C1OC1c1ccccc1` (stereo not given): the Potency entry is “inactive”.
For `CCCCC(CC)COC(C)=O` (stereo not given), the Potency result was “inactive”.
Same read-out and setting: in the case of `Oc1c(Cl)cc(Cl)c(Cl)c1Cl` it was 53.3 µM (active) and 61.1 µM (active).
`OC[C@@H](O)[C@@H](O)[C@H](O)[C@@H](O)CO`: the “activity change, negative = inhibition” value is 8.81% (inactive).
For `C=CC(=O)OCCCCCCCC(C)C`, the “activity change, negative = inhibition” value was 5.99% (inactive).
For `ClC1=C(Cl)C(Cl)(Cl)C(Cl)=C1Cl`, the “activity change, negative = inhibition” value was 11.3% (inactive).
`CCCCCCCCCC(=O)O`: the Potency result was “inactive”.
Same read-out and setting: the entry for `NC(=O)/N=N/C(N)=O` is “inactive”; for `O=C(Oc1ccccc1)c1ccc(O)cc1` it is “inactive”; for `CCCCCCCCCCCCN` it is “inactive”.
Regarding `CNC[C@H](O)[C@@H](O)[C@H](O)[C@H](O)CO`, the Potency entry is “inactive”.
On to `Cc1cc(NS(=O)(=O)c2ccc(N)cc2)no1`, for which the Potency result is “inactive”.
The same measure, in the same setting: in the case of `CN(C)c1ccc(C(=N)c2ccc(N(C)C)cc2)cc1` it was 21.4 µM (active) and 20.9 µM (active).
On to `CCOC(=O)[C@H](CCc1ccccc1)N[C@@H](C)C(=O)N1Cc2ccccc2C[C@H]1C(=O)O`, for which the “activity change, negative = inhibition” value was -17.7% (inactive).
With `O=C1O[C@H](CO)[C@@H](O)[C@H](O)[C@H]1O`, the Potency entry is “inactive”.
Regarding `CC(=O)Nc1ccc(C(=O)O)cc1`, the Potency result was “inactive”.
Regarding `CC1Cc2ccccc2N1NC(=O)c1ccc(Cl)c(S(N)(=O)=O)c1` (stereo not given), the “activity change, negative = inhibition” value is 26.1% (inactive).
In the case of `CCCCCCCCCCC=CC1CC(=O)OC1=O` (stereo not given), the Potency is 54.8 µM (active) and inactive.
For the compound `OCCOCCOCCOCCO`, the Potency result was “inactive”.
Same read-out and setting: in the case of `CC1=C(CC(=O)O)c2cc(F)ccc2/C1=C\c1ccc(S(C)=O)cc1` (stereo not given) it was “inactive”; in that of `CC#C[C@]1(O)CC[C@H]2[C@@H]3CCC4=CC(=O)CCC4=C3[C@@H](c3ccc(N(C)C)cc3)C[C@@]21C`, 30.6 µM (active) and 26.6 µM (active); in that of `Cc1cc(=O)[nH]c(C(C)C)n1`, “inactive”.
As for `O=C(Cl)c1c(Cl)c(Cl)c(C(=O)Cl)c(Cl)c1Cl`, the Potency result was “inactive”.
For the compound `C=C1C2CCC(C2)C1(C)C` (stereo not given), the Potency result was “inactive”.
The same measure, in the same setting: in the case of `c1ccc2[nH]cnc2c1` it was “inactive”; in that of `Oc1ccc2ccccc2c1N=Nc1ccccc1`, “inactive”.
Turning to `CCCCCCCCCCCCOCC1CO1` (stereo not given), the “activity change, negative = inhibition” value is 29.1% (inactive).
Take `Cc1ccc(C)c(C)c1`: the Potency entry was “inactive”.
For `CC(C)(N=C=O)c1cccc(C(C)(C)N=C=O)c1`, the Potency entry was “inactive”.
Still for that read-out and setting: the entry for `O=C(c1ccc(O)cc1)c1ccc(O)cc1O` is “inactive”.
As to `Cc1cc(O)cc(C)c1Cl`, the “activity change, negative = inhibition” value is -14.8% (inactive).
`CCCCC(CC)C(=O)OCCOCCOCCOC(=O)C(CC)CCCC` (stereo not given): the Potency result was “inactive”.
Same read-out and setting: the entry for `OCC1CCCO1` (stereo not given) is “inactive”.
